Assay outcomes: PubChem, Broad Institute
Rtt109 HAT inh: blocks Candida albicans Rtt109/Vps75 acetyltransferase activity; purified Rtt109/Vps75, ThioGlo CoA-SH fluorescence, 4 h; inhibition, % at 34.9 µM; actives 0.16% (n = 330,000);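 active = inhibition of at least 50% in every replicate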
Target sequence (Q5AAJ8 whole entry, looked up): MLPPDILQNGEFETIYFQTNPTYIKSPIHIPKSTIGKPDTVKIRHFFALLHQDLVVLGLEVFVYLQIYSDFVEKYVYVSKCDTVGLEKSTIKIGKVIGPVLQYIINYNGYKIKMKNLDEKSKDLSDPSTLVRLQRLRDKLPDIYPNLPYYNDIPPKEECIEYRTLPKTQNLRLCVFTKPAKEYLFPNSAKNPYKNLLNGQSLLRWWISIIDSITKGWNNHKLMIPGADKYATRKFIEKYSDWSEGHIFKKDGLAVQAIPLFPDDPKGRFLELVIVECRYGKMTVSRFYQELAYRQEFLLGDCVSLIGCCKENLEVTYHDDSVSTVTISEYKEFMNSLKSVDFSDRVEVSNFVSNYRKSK
PglD DTNB: inhibitors of Campylobacter jejuni PglD acetyltransferase. purified PglD enzyme, DTNB colorimetric CoA detection. inhibition, % at 12.5 µM. actives 0.098% (n = 360,000). AID 602405; in the data active = inhibition above about 16%, passing the limit was not always enough
N-glyco inh: blocks N-linked glycosylation in D54 reporter cells | D54 ERlucT glycosylation luciferase reporter, 24 h; percent of 100 nM tunicamycin response | reporter increase, % at 12.5 µM | actives 0.23% (n = 360,000) | AID 588692;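 active = mean luciferase reporter signal, scaled so untreated is 0 and the glycosylation-blocking control 100, at or above a set limit in every replicate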;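 also: luciferase carries N-glycosylation sites so blocking glycosylation raises the light; 0% = median of neutral control wells and 100% = median of 100 nM tunicamycin wells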
DENV2 CPE rescue: protects cells from dengue virus 2 cytopathic effect; DENV2-infected cells, cytopathic effect rescue, plate reader; CPE inhibition, % at 9.99 µM; actives 1.7% (n = 350,000); in the data active = CPE inhibition above about 20%, passing the limit was not always enough; tested in BHK-21 cells;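 also: 0% = median of neutral control wells and 100% = median of positive control wells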
* = called active by the depositor; . = no result given. Shown is part of a subset that was picked to be rich in hits.

SMILES | Rtt109 HAT inh | PglD DTNB | N-glyco inh | DENV2 CPE rescue
O=c1c2c([nH]c3ccccc13)CCCC2 | 6 | 1 | 0 | .
C[C@H]1CN([C@@H](C)CO)C(=O)c2cccc(NC(=O)Nc3cccc4ccccc34)c2O[C@H]1CN(C)C(=O)Nc1cccc2ccccc12 | . | 1 | . | 0
C[C@H](CO)N1C[C@H](C)[C@H](CN(C)Cc2cccc(C(=O)O)c2)Oc2cc(C3=CCCC3)ccc2S1(=O)=O | . | 1 | . | 44*
Cn1c(SCC(=O)c2cc3ccccc3o2)nnc1-c1ccccc1 | -4 | -3 | 9 | 67*
O=C(C1=C[C@@H](c2ccc3c(c2)OCO3)C[C@@H](OCc2ccc(CO)cc2)O1)N1CCN(Cc2ccc3c(c2)OCO3)CC1 | . | -2 | . | -1
Nc1nc(NCc2ccccc2)nc(NCc2ccccc2)c1[N+](=O)[O-] | 8 | 3 | -4 | .
COCCNC(=O)C[C@H]1C[C@@H]2c3cc(NC(=O)COC)ccc3O[C@@H]2[C@H](CO)O1 | . | 0 | . | 6
COc1ccc(NC(=O)Nc2ccc3c(c2)CC(=O)N([C@H](C)CO)C[C@@H](C)[C@H](CN(C)S(=O)(=O)c2cn(C)cn2)O3)cc1 | . | -2 | . | 75*
C[C@@H]1CN([C@H](C)CO)C(=O)c2cccc(NC(=O)Nc3ccc(C(F)(F)F)cc3)c2O[C@@H]1CN(C)C(=O)Nc1ccccc1 | . | -2 | . | 43*
CC(C)CN1CCCC(N2CCN(c3cccc(Cl)c3)CC2)C1 (stereo not drawn) | 3 | 3 | 1 | 27*
C[C@@H]1CN([C@H](C)CO)C(=O)c2cc(C#Cc3ccc(F)cc3)cnc2O[C@@H]1CN(C)C | . | 2 | . | 81*
O=C(Nc1ccc2oc(-c3ccncc3)nc2c1)c1ccc2c(c1)OCCO2 | 57* | . | 0 | .
CO[C@H]1CN(C)C(=O)c2ccc(NC(=O)Nc3ccccc3)cc2OC[C@H](C)NC[C@@H]1C | . | . | . | 32*
C[C@@H]1CN([C@H](C)CO)C(=O)c2cc(NC(=O)Nc3cccc4ccccc34)ccc2O[C@@H]1CN(C)C(=O)Nc1ccc(F)cc1 | . | 1 | . | 25*
O=C(C[C@H]1CC[C@@H]2[C@H](COC[C@H](O)CN2Cc2nccs2)O1)NCc1ccc(F)cc1 | . | 1 | . | 2
CC(=O)N1Cc2cc(C(=O)NCc3cc(F)cc(F)c3)nc(-c3cccc(C4=CCCC4)c3)c2[C@H]1CCO | . | . | . | -13
